Rows were chosen to be rich in hits. Some 4.7% of all compounds tested hit in one or more screens of this group.
TRHR PAM: qHTS for Small Molecule Agonists and Allosteric Enhancers of Human TRH Receptor: Primary Screen for Enhancers; enhancement, % at 2 µM; Thyrotropin-releasing hormone receptor (Homo sapiens), P34981; 0.66% of 360,000 active; TRHR cells, fluo-8 calcium fluorescence, EC20 TRH enhancement; in the data active means enhancement above about 30%
Target sequence (P34981 whole entry, looked up): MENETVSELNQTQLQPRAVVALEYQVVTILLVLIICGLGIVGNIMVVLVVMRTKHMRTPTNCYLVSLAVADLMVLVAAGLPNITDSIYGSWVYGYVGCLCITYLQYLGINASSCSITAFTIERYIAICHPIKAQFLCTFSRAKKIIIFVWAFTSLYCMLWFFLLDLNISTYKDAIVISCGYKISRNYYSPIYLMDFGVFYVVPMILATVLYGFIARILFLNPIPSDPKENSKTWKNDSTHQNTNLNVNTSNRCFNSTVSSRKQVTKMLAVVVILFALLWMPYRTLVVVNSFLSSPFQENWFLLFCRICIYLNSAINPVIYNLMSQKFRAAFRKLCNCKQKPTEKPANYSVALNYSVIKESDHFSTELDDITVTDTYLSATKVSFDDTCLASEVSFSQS
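TRHR-expressing cells loaded with fluo-8 calcium dye were read kinetically (ex 480/em 530) during compound addition, then stimulated with an EC20 of TRH (10 nM final). Enhancement of the Gq-mediated intracellular calcium response was scored.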
D1 ag: Allosteric Agonists of the Human D1 Dopamine Receptor: qHTS; D(1A) dopamine receptor (Homo sapiens), P21728; HEK293 T-REx D1 cells, calcium flux, agonist mode; activation, % at 2 µM; 1% of 360,000 active; AID 504660, 2011
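Agonism was scored from calcium flux recorded over 180 s (1 read/s) after pintool compound addition, following a 10-cycle baseline. Cells were inducible force-coupled HEK293 TREx D1, plated overnight at 30 C and loaded with no-wash calcium dye.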
D1 PAM: Potentiators of Human D1 Dopamine Receptor: qHTS. AID 504651, 2011. 0.036% of 360,000 active. potentiation, % at 10 µM. HEK293 TREx D1 cells, calcium flux, dopamine EC20 potentiation; in the data active means potentiation above about 30%
TRHR agonist: qHTS for Small Molecule Agonists and Allosteric Enhancers of Human TRH Receptor: Primary Screen for Agonists. Thyrotropin-releasing hormone receptor (Homo sapiens), P34981. TRHR cells, calcium flux fluo-8, FDSS agonist mode. activation, % at 2 µM. 0.18% of 360,000 active. AID 493084, 2011
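Read-out: compound-evoked intracellular calcium rise in TRHR cells, fluo-8 dye, kinetic FDSS fluorescence at 1 s/cycle following a 10-cycle baseline. Cells cultured overnight before dye loading (30 min–1.5 h, RT).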
D1 antagonist: Antagonist of Human D 1 Dopamine Receptor: qHTS; activity change, negative = inhibition, % at 10 µM; 3.2% of 360,000 active; AID 504652, 2011; HEK293 TREx D1 cells, calcium flux, dopamine EC80; stronger effect = lower value; D(1A) dopamine receptor (Homo sapiens), P21728; in the data active means activity change below about -30%
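Inducible Hek293 Trex D1 cells (tetracycline, overnight, 30 C). Calcium dye 30–90 min RT. Antagonist mode: EC80 dopamine added after 180 s compound read.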
Each line names hits and unclear results; the compound was inactive in the other large screens; ! = not confirmed by another sample. Unless noted, no stated cut-off is given here; in the data, active means activation above about 30%; inactive means the rest.

COc1ccc(C)cc1NC(=O)CN1C(=O)COc2ccc(C)cc21	none
CCc1nn2c(=O)c(S(=O)(=O)Nc3ccc(Br)cc3F)c(C)nc2s1	none
C=C[C@@H]1c2ccccc2N(S(=O)(=O)c2ccc(C)cc2)[C@H](c2ccc(OC(C)=O)cc2)C1(C#N)C#N	none
CCCCC#Cc1cncc(C(=O)NN)c1	D1 antagonist -54
CS(=O)(=O)N(CC(=O)N1CCN(c2ccc(F)cc2)CC1)c1cccc(Cl)c1	none
COc1ccc(NCc2cc3cc4c(cc3n(CC(=O)Nc3ccccc3)c2=O)OCO4)cc1	D1 ag 134
COc1ccc(OC)c(NC(=O)C(Cc2ccccc2)NS(=O)(=O)c2ccc3c(c2)CCC(=O)N3)c1 (stereo not given)	none
CC(=O)Oc1c(/C=C(\C#N)C(N)=O)[nH]c2ccccc12	D1 ag 53
O=C(CCNC(=O)c1ccc([N+](=O)[O-])cc1)Nc1ccc(F)cc1	D1 antagonist -39
CN(C)c1nc(NCc2ccccc2)nc(SCC(=O)Nc2ccc(Cl)c(Cl)c2)n1	none
CCCc1[nH]c(=O)c(C#N)c2c1COC(C)(C)C2	none
CC(C)(C)c1ccc2c(c1)N(CC(=O)O)C(=O)CO2	none
COc1ccc(C)cc1NCc1nnc2n1CCCCC2	none
Cc1ccnc(NC(=O)C2CC(=O)N(Cc3ccccc3)C2)c1 (stereo not given)	D1 antagonist -44
Cc1cc(Cl)ccc1NC(=S)NCc1ccccc1Cl	D1 antagonist -32.4
COc1cc(OC)c(NC(=O)N2CCC(CN3CCCC3)CC2)cc1Cl	none
CCCc1cc(=O)[nH]c(Nc2cc(C)ccc2OC)n1	none
Cc1cc(NC(=O)CSc2nnc(NC(=O)C3CC(=O)N(c4ccccc4)C3)s2)no1 (stereo not given)	D1 antagonist -46
O=C1CC(c2ccc(Cl)cc2)c2cc3c(cc2N1)OCCO3 (stereo not given)	none
Cc1nc(CS(=O)(=O)c2ccc(Cl)cc2)sc1C(=O)O	none
COc1ccc(OCCOC(=O)c2cc(S(=O)(=O)N3CCOCC3)c(Cl)cc2Cl)cc1	none
COc1ccc(CNC(=O)C2CCN(c3nc4ccc(C)cc4[nH]3)CC2)cc1	D1 ag 38
CCN(c1ccccc1)S(=O)(=O)c1cc(C(=O)Nc2ccc(Br)cc2)ccc1F	D1 antagonist -37!
O=c1c2[nH]c3cc(Br)sc3c2cnn1Cc1ccccc1F	none
CSc1ccc(/C=C2\C(=N)N3N=C(CC(=O)N4CCOCC4)SC3=NC2=O)cc1	none
OC(COc1ccc2cc(Br)ccc2c1)CN1CCCC1 (stereo not given)	D1 ag 68.3, D1 antagonist -66.4
CCCCOc1ccc(S(=O)(=O)n2nc(C)c(S(=O)(=O)N3CCC(C)CC3)c2C)cc1	none
COc1ccc2nc(-c3ccccc3)cc(C(=O)OCC(=O)N3CCCCC3)c2c1	none
Cc1cc(Cl)ccc1NC(=O)CN1C(=O)COc2ccc(S(=O)(=O)Nc3ccccc3)cc21	none
Fc1cccc(-n2ncc3c2ncn2nc(COc4ccc(Cl)cc4)nc32)c1	none
COc1ccc(N2CCN(c3ncccc3-c3nc(-c4ccccc4C)no3)CC2)cc1	D1 antagonist -31
CCOC(=O)c1ccc(NC(=O)c2ccc(OC(C)C)c(OC)c2)cc1	D1 antagonist -32
COc1ccc(N2CCN(S(=O)(=O)CCNC(=O)C3CC(=O)N(c4ccccc4)C3)CC2)cc1 (stereo not given)	none
CCOC(=O)c1c(NC(=O)c2ccco2)sc2c1CCCCC2	none
N[C@@H](Cc1ccc(O)cc1)c1nnc([C@H](CCC(=O)O)NC(=O)C2CCNCC2)o1	D1 antagonist -41.3
CCS(=O)(=O)N1CCC(C(=O)NCC2CCCO2)CC1 (stereo not given)	D1 antagonist -36
COc1ccccc1NS(=O)(=O)c1ccc(NC(=O)c2ccncc2)cc1	TRHR PAM 38
COc1ccc([C@H]2CC(=O)C=C(c3cc4ccccc4s3)C2)cc1OC	D1 antagonist -48
Cc1ccc(NC(=O)CN(C)C(=O)COC(=O)CNS(=O)(=O)c2ccc(Br)cc2Cl)cc1	D1 antagonist -34
COc1ccccc1Oc1ccc(S(=O)(=O)NCc2ccccn2)cc1	D1 antagonist -54
C#CCOCCOCCOCCNc1nc(N2CCN(C(=O)CCCCCCCCCCNC(=O)[C@@H](CCC(=O)O)n3cc(CCCCCN)nn3)CC2)nc(N2CCN(C(=O)CCCCCCCCCCNC(=O)[C@H](CCCCN)n3cc(C[C@@H](C)CC)nn3)CC2)n1	D1 ag 65, D1 PAM 44
COCCCNC(=O)C1CCN(C(=O)c2cc3sccc3n2Cc2ccc(Cl)cc2)CC1	D1 antagonist -39
Cn1c2ccccc2c(=O)c2c(=O)n(C3CCCCCC3)c(C3CCCCC3)nc21	D1 ag 121.0
Cc1nnc(N)nc1C	D1 antagonist -38
Cc1ccccc1CNC(=O)CCSCc1cnn(-c2ccccc2)c1-n1cccc1	none
Cc1cc(C(=O)COc2cccc3cccnc23)c(C)n1C	none
CC1(c2ccc(OC(F)F)cc2)NC(=O)N(CC(=O)c2ccc3c(c2)OCO3)C1=O (stereo not given)	D1 ag 47, D1 antagonist -43
CCOC(=O)N1CCC(Nc2c(OCC)c(=O)c2=O)CC1	D1 antagonist -34
Cc1onc(-c2ccccc2)c1C(=O)Nc1ccc(S(=O)(=O)Nc2nccs2)cc1	D1 antagonist -40
CN1CCN(S(=O)(=O)c2cc([N+](=O)[O-])ccc2N/N=C/c2ccc(Cl)cc2)CC1	none
COc1ccc(-c2ccc(C3C(C#N)=C(N)Oc4n[nH]c(C)c43)o2)cc1 (stereo not given)	D1 ag 32, D1 antagonist -33
Oc1c(C=Nc2ccc(Cl)cn2)sc2ccccc12	none
CS(=O)(=O)NN1C(=O)c2ccccc2NC1c1ccccc1O (stereo not given)	none
COc1ccc2[nH]cc(C(O)CN3CCN(c4ccccc4F)CC3)c2c1 (stereo not given)	D1 antagonist -62
CC(C)CSc1ccccc1NC(=O)c1sc2nc(-c3ccncc3)ccc2c1N	D1 antagonist -31.4
Cc1oc(-c2ccc(Cl)cc2)nc1CN1CCC(C(=O)N2CCN(Cc3ccccc3)CC2)CC1	D1 ag 32.5, D1 antagonist -68.3 (no result: D1 PAM)
CC(C)CN1C(=O)c2ccc(NC(=O)c3ccco3)cc2C1=O	none
CCC(=O)c1c[nH]c(C(=O)N2CCN(c3ccccc3)CC2)c1	none

Screening results from PubChem BioAssay.
